Results on 13 sequences are retold here after the supplement of paper PMC6555819.

Assay in all cases: PBM binding z-score (relative to random genomic background probes); higher = stronger binding; sequences stand for … in GC…GCGATTGACAGCGTAGAATGAAGG
Experiment [1] deals with RARg:RXRa (NR concentration 270 nM, RXRa partner concentration 90 nM). Put shortly:
(§1)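 Binding buffer was PBS pH 7.4 with 2% milk, 0.02% Triton X-100, 1 mM DTT, 0.2 mg/mL BSA and 0.4 mg/ml salmon testes DNA. In it, ligand-free nuclear receptor dimers were incubated 1 h on custom Agilent 4×180K protein-binding microarrays carrying double-stranded probes. Antibodies against each partner (one per run) detected binding, and z-scores were calculated against random background probes after regression normalization of scanned fluorescence.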

Experiment [2] has as its system RARg homodimer (NR concentration 270 nM). Put shortly:
as §1

In experiment [3] the test system is RXRa DBDmut IVT, anti-RXR (DBD mutation: RXRa K156A/R161A, NR concentration 90 nM). The gist of the method: as §1
The test system of experiment [4] is RXRa homodimer (NR concentration 180 nM). The gist of the method:
as §1

In experiment [5] the test system is THRa:RXRa (NR concentration 90 nM, RXRa partner concentration 90 nM). Put shortly:
as §1

Experiment [6] concerns THRa homodimer (NR concentration 90 nM). Put shortly:
as §1

For experiment [7], the system named is VDR homodimer (NR concentration 270 nM). Put shortly: as §1

Regarding ATCAAAAGGTCGAGGTGAGTATAGAGAAAGGGAA, the PBM binding z-score in experiment [1] is 4.7; in experiment [2], 4.98; in experiment [3], 1.28; in experiment [4], 4.83; in experiment [5], 3.11; in experiment [6] it was 1.26. Besides, the PBM binding z-score in experiment [7] is 1.18.

Turning to CCTTACGGGTCCCTCCAGGTTATAGCATCGGAGT, the PBM binding z-score in experiment [1] is 0.0762; in experiment [2], 0.0141; in experiment [3], -1.22; in experiment [4], 0.2; in experiment [5], 3.05; in experiment [6], 0.1. This sequence also came in with a PBM binding z-score in experiment [7] of 0.267.

Take CCTACTGGGCCAAAGAGGTCATTGATGCCGATAA: the PBM binding z-score in experiment [1] was 4.01; in experiment [2], 3.31; in experiment [3], 1.39; in experiment [4] it was 4.45; in experiment [5], 3.35; in experiment [6] it was 0.927. In experiment [7], this sequence came in with a PBM binding z-score of 3.97.

As for AACGAAAGGTCGAAGGTGAGTATACCCACCCGAA, the PBM binding z-score in experiment [1] was 4.5; in experiment [2], 3.96; in experiment [3], 1.05; in experiment [4] it was 5.29; in experiment [5], 2.16; in experiment [6], -0.462. In addition, the PBM binding z-score in experiment [7] was found to be 0.527.

As for TCTAGTTGGTCACGGAGGACACACACGACGGGTA, the PBM binding z-score is 1.55 in experiment [1]; 2.32 in experiment [2]; 0.501 in experiment [3]; 0.864 in experiment [4]; 1.83 in experiment [5]; 1.27 in experiment [6]. This sequence also yielded a PBM binding z-score in experiment [7] of 0.76.

As for TATTCAGGGTCAAAGGCCAGAGTACGAATGTCGA, the PBM binding z-score in experiment [1] came out at 6.24; in experiment [2] it was 5.27; in experiment [3], 3.3; in experiment [4], 7.75; in experiment [5], 3.83; in experiment [6] it was 1.25. In experiment [7], this sequence showed a PBM binding z-score of 3.62.

ATCGAAAGGTCGAAGGTGAGCATACCCACCCGAA: the PBM binding z-score in experiment [1] is 4.35; in experiment [2], 3.86; in experiment [3], 0.654; in experiment [4], 5.22; in experiment [5] it was 2.36; in experiment [6], 0.23. In experiment [7], this sequence returned a PBM binding z-score of 0.602.

As to CCTCGGAGGACAGAAGGTCAAAGCTGTCCGCTTT, the PBM binding z-score in experiment [1] was 4.94; in experiment [2], 4.52; in experiment [3] it was 0.948; in experiment [4], 4.07; in experiment [5], 3.2; in experiment [6] it was 0.161. For the same sequence, the PBM binding z-score in experiment [7] was 0.867.

AATACAGGGTGACTAGGCCAGAGTAGGTACGAAT: the PBM binding z-score was 0.739 in experiment [1]; 0.693 in experiment [2]; -0.419 in experiment [3]; 0.911 in experiment [4]; 0.915 in experiment [5]; 0.154 in experiment [6]. In experiment [7], this sequence had a PBM binding z-score of 0.309.

As for ACTTACGGCTCAACGAGGTTATAGCACGCGTATA, the PBM binding z-score in experiment [1] was found to be 0.411; in experiment [2], 0.49; in experiment [3], 0.343; in experiment [4], 0.9; in experiment [5], 1.33; in experiment [6], 0.562. The same sequence showed a PBM binding z-score in experiment [7] of 0.756.

Turning to CGTCAAAGTTCAAGGTCACGTAACAGAAAGCAGC, the PBM binding z-score in experiment [1] is 7.15; in experiment [2] it was 8.05; in experiment [3] it was 4.52; in experiment [4], 7.07; in experiment [5], 4.54; in experiment [6] it was 4.62. The PBM binding z-score in experiment [7] came out at 5.21.

On to CGTCCAAGGTCATTGGAGGTCAGTGAAGACAGAT, for which the PBM binding z-score turned out to be 7.03 in experiment [1]; 7.55 in experiment [2]; 4.46 in experiment [3]; 6.96 in experiment [4]; 5.19 in experiment [5]; 3.37 in experiment [6]. In experiment [7], this sequence returned a PBM binding z-score of 5.22.

As for CCTACTGGACCAAGGTCATTGATCAGTCAAAGCA, the PBM binding z-score in experiment [1] was determined as 3.7; in experiment [2], 2.94; in experiment [3], 1.91; in experiment [4] it was 3.39; in experiment [5], 3.43; in experiment [6], 2.69. Moreover, the PBM binding z-score in experiment [7] is 3.61.
